# Experimental data taken from PubChem BioAssay (NCI).
# This is part of a sample that, as a whole, favours compounds with a hit. Of some 83,000 tested, about 20% had one in any assay.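 Testing used 96-well plates and a 48-hour single-concentration exposure. Example: -40 means 40% of the starting cells died.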 A number with no mark means an inactive call. Activity calls are given as the source filed them. Rule for the calls: active = growth percent below 10; inactive = the rest.
# Assays:
# Experiment in all cases: NCI-60 one-dose screen, 48 h (100 = growth as untreated, 0 = no growth, -100 = all killed)
# Settings in all cases: 10 µM unless noted
# T-47D breast = system: T-47D breast
# BT-549 breast = system: BT-549 breast
# MDA-MB-435 melanoma = system: MDA-MB-435 melanoma
# SW-620 colon = system: SW-620 colon
# HCT-116 colon = system: HCT-116 colon
# HCC-2998 colon = system: HCC-2998 colon
# KM12 colon = system: KM12 colon
# MDA-MB-468 breast = system: MDA-MB-468 breast
# MCF7 breast = system: MCF7 breast
SMILES,growth (T-47D breast),growth (BT-549 breast),growth (MDA-MB-435 melanoma),growth (SW-620 colon),growth (HCT-116 colon),growth (HCC-2998 colon),growth (KM12 colon),growth (MDA-MB-468 breast),growth (MCF7 breast)
Brc1ccc(N/N=C/c2c[nH]c3ccc(Br)cc23)nc1,1.46% (active),-22.6% (active),-25% (active),-71.3% (active),-72.9% (active),-94% (active),-57% (active),,
CC(=O)c1cccc(NC(=O)CCC(=O)NS(=O)(=O)c2ccc(C)cc2)c1,106%,107%,112%,111%,101%,117%,104%,122%,
CCOC(=O)c1ccc(Nc2nc(NN)nc(-c3ccc(OC)cc3)c2C#N)cc1,84.9%,116%,62.6%,104%,101%,81%,93.9%,119%,
C#CCOc1cc(N(CC)CC)ccc1C(C(=O)NC(C)(C)C)N(C(=O)C1CCc2cc(F)ccc2O1)c1ccc(Br)cc1 (stereo not drawn),71.3%,75%,69.9%,77.9%,,100%,60.4%,61.2%,52.8%
Cn1cc(-c2cc3nc(-c4cn(C)c5ncc(Br)cc45)cc(N)n3n2)c2cc(Cl)ccc21,-62% (active),-78.8% (active),-88.4% (active),-81.5% (active),-89.3% (active),-99.1% (active),-58.5% (active),,
C=C1CCC2C3(C)COC(c4cc(F)cc(F)c4)OC3CCC2(C)C1CC(O)C1=CCOC1=O (stereo not drawn),40.5%,-12.9% (active),60%,-44.2% (active),,45.8%,60.5%,70.7%,15.3%
COc1ccc(C(=O)/C=C/c2ccc(OCc3ccc(F)cc3)c(OC)c2)cc1OC,26.8%,-1.79% (active),7.77% (active),7.65% (active),,16.8%,14%,8.91% (active),7.56% (active)
Cn1cc(-c2cc3nc(-c4c[nH]c5ccc(Cl)cc45)cc(N)n3n2)c2ccccc21,-73.9% (active),-74% (active),-84.7% (active),-39.3% (active),,-78% (active),-70.3% (active),-73.5% (active),-73.7% (active)
Cc1ccc(-n2c(-c3cc4ccccc4nc3Cl)noc2=O)cc1,63.9%,81.1%,6.44% (active),68.9%,,90.9%,55%,16.2%,64.5%
COc1ccc2c(c1)c(/C=N/Nc1ccc3ccccc3n1)cn2C,3.98% (active),51.4%,11.2%,-67.3% (active),-99.5% (active),-59.6% (active),-66.5% (active),-41.6% (active),
O=c1[nH]c2ccc(Cl)cc2cc1CSc1nccc(-c2ccc(Cl)cc2)n1,41.6%,23.9%,76.5%,73.4%,30.3%,61.7%,69.7%,29.7%,
CCCCSc1nc(Nc2ccc(S(N)(=O)=O)cc2)c(C#N)c(-c2cc(OC)c(OC)c(OC)c2)n1,15.2%,44.3%,33%,48.6%,21.8%,65%,26.6%,61.2%,
CCOC(=O)c1ccc(Nc2nc(NN)nc(-c3ccc(F)cc3)c2C#N)cc1,94.7%,111%,111%,111%,102%,105%,109%,119%,
COc1ccc2c(c1)c(-c1cc3nc(-c4cn(C)c5ncccc45)cc(N)n3n1)cn2C,-48.5% (active),-84.7% (active),-62.4% (active),-70.4% (active),-89% (active),-100% (active),-69.3% (active),-89.6% (active),
O=C(C1=CNC(=S)NC1c1ccc(O)cc1)c1cc2ccccc2oc1=O (stereo not drawn),112%,83.7%,105%,104%,101%,102%,95.8%,99.5%,
